Compounds without any hit were thinned out: in the full panel of roughly 79,000, 15% have a hit. Unmarked numbers belong to inactive results. Active and inactive are the calls of the source. Cut-off read from the data, not from the text of the source: active = growth inhibition above about 70%; inactive = the rest.
assay: NCI Yeast Anticancer Drug Screen. Data for the cln2 rad14 strain (AID 165);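 note: 0% = growth equal to vehicle treated cultures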; settings: S. cerevisiae cln2 rad14 strain, at 50.0 µM, hits give high values
Outline: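 Yeast carrying cln2 and rad14 alterations (cell cycle control and DNA damage repair) were exposed to compounds. Growth inhibition was measured against vehicle-treated controls.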

Row | SMILES | growth inhibition
1 | CCCN(CCC)CCNc1ccc(C)c2sc3ccccc3c(=O)c12 | 99.5% (active)
2 | CC1CC2(C)ON=C(c3ccccc3)N2c2ccccc2S1 (configuration not stated) | 87% (active)
3 | COc1ccc(N=NN2CCCC2)cc1 | 89.7% (active)
4 | S=C(Nc1ccccc1)NC1CC2C=CC1CC2 (configuration not stated) | 31.6%
5 | C=CCOC(=O)C(O)C(CC)CCCCC (configuration not stated) | 80.2% (active)
6 | NC(=O)c1ccccc1C(=O)O | 36.9%
7 | CS(=O)(=O)c1cc(=O)c2ccccc2s1 | 84.7% (active)
8 | O=C([O][Sb]([O]C(=O)C(Cl)(Cl)Cl)([c]1ccccc1)([c]1ccccc1)[c]1ccccc1)C(Cl)(Cl)Cl | 11.9%
9 | CCCCCCCCCCCCCCCCCCOP(=O)([O-])OCC[N+](C)(C)C | 89.5% (active)
10 | Nc1ccc(SCCCc2c(N)nc(N)nc2N)cc1 | 91.8% (active)
11 | O=C1C=CC(=O)c2c1cc1ccccc1c2O | 27.4%
12 | CCN(CC)CC(O)CNc1ccc(NCC(O)CCl)c2c1C(=O)c1ccccc1C2=O (configuration not stated) | 10.8%
13 | N#Cc1c(N)nc2c(N=Nc3ccccc3)c(N)nn2c1Nc1ccccc1 | 16.4%
14 | CC(O)c1c2ccccc2cc2ccccc12 (configuration not stated) | 16.8%
15 | Cc1ccccc1NC(=O)C1C(=O)N(c2ccccc2C)C(=O)/C1=N/O (configuration not stated) | -26.6%
16 | O=Cc1ccc(-c2nccc3c2[nH]c2ccccc23)o1 | 16.1%
17 | C=CC(C)(CCC=C(C)C)OC(=O)Nc1ccccc1 (configuration not stated) | -7.95%
18 | Oc1ccc(-c2nnc(-c3ccc(Cl)cc3Cl)o2)cc1 | 74.4% (active)
19 | C/C=C1\CC(C)(CC)C(C#N)(C#N)C(N)=C1C#N (configuration not stated) | 3.35%
20 | Cc1nc(-c2ccccc2)nc2c1nc(C(C)C)n2Nc1ccccc1 | 64.8%
21 | Cc1csc2c1C(=O)c1ccsc1C2=O | 90.8% (active)
22 | COc1cc(Nc2ccc(Oc3ccc(O)cc3)cc2)c2ncccc2c1 | 57.4%

assay: NCI Yeast Anticancer Drug Screen. Data for the bub3 strain (AID 167); settings: S. cerevisiae bub3 mutant strain, at 5.0 µM (retest, dose inferred, filed as 0.5), hits give high values
Outline: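 In this screen, a yeast mutant lacking normal mitotic checkpoint function is challenged with compound. Relative growth versus vehicle gives the inhibition value.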

Row | SMILES | growth inhibition
23 | CCCCCCCCc1ccc2c3ccccc3c3ccccc3c2c1 | -1%
24 | O=C1C(=O)c2ccc(Br)cc2C(O)=C1C(c1ccccc1)c1ccccc1 | 36%
25 | CN(C)Cc1ccc2[nH]c3c(c2c1)CCCC3 | 1%
26 | COc1ccc(NC(=O)Nc2ccc(Cl)cc2)nn1 | -9%
27 | CO/N=C/c1cc(NC(=S)c2ccoc2C)ccc1Cl | 9%
28 | O=C(Sc1c(-c2ccccc2)c(=O)n(-c2ccccc2)c(=S)n1-c1ccccc1)c1cccs1 | 47%
29 | O=C1/C(=C/c2ccc(F)cc2)CNC/C1=C\c1ccc(F)cc1 | -11%
30 | O=c1cc2cccccc-2cc1O | -65%
31 | Oc1c(Br)cc(Br)cc1-c1ccccc1 | -5%
32 | C(=[CH]/[Sn]([c]1ccccc1)([c]1ccccc1)[c]1ccccc1)/c1ccccc1 | 97% (active)
33 | CCCCCCCCCN1CCNC1=S | 34%
34 | O=C1C/C(=C\c2ccccc2)C(=O)c2ccccc2N1 | -23%
35 | CN(C)C(=O)Nc1ccc(Cc2ccc(NC(=O)N(C)C)cc2)cc1 | -19%
36 | C=C1CC(C)(COc2ccc3c(C)c(Cl)c(=O)oc3c2)OC1=O (configuration not stated) | 13%
37 | CC[C@@]1(OP(=O)(O)O)C(=O)OCc2c1cc1n(c2=O)Cc2cc3ccccc3nc2-1 | 14%
38 | O=S(=O)(Sc1ccccc1)C(c1ccccc1)c1ccccc1 | -4%
39 | CCOC(=O)c1c(N)sc2c1CCCCC2 | -71%
40 | CCCCCCCCCCCCCCNCCN | 84% (active)
41 | CCCN(CCC)CCNc1ccc(C)c2sc3ccccc3c(=O)c12 | 35%
42 | CC1CC2(C)ON=C(c3ccccc3)N2c2ccccc2S1 (configuration not stated) | 10%

Row | SMILES | growth inhibition
43 | COc1ccc(N=NN2CCCC2)cc1 | 49%
44 | S=C(Nc1ccccc1)NC1CC2C=CC1CC2 (configuration not stated) | -4%
45 | C=CCOC(=O)C(O)C(CC)CCCCC (configuration not stated) | 16%
46 | NC(=O)c1ccccc1C(=O)O | 2%
47 | CS(=O)(=O)c1cc(=O)c2ccccc2s1 | -3%
48 | O=C([O][Sb]([O]C(=O)C(Cl)(Cl)Cl)([c]1ccccc1)([c]1ccccc1)[c]1ccccc1)C(Cl)(Cl)Cl | 6%
49 | CCCCCCCCCCCCCCCCCCOP(=O)([O-])OCC[N+](C)(C)C | 7%
50 | Nc1ccc(SCCCc2c(N)nc(N)nc2N)cc1 | -9%
51 | O=C1C=CC(=O)c2c1cc1ccccc1c2O | 22%
52 | CCN(CC)CC(O)CNc1ccc(NCC(O)CCl)c2c1C(=O)c1ccccc1C2=O (configuration not stated) | 97% (active)
53 | N#Cc1c(N)nc2c(N=Nc3ccccc3)c(N)nn2c1Nc1ccccc1 | -5%
54 | CC(O)c1c2ccccc2cc2ccccc12 (configuration not stated) | -1%
55 | Cc1ccccc1NC(=O)C1C(=O)N(c2ccccc2C)C(=O)/C1=N/O (configuration not stated) | 0%
56 | O=Cc1ccc(-c2nccc3c2[nH]c2ccccc23)o1 | 24%
57 | C=CC(C)(CCC=C(C)C)OC(=O)Nc1ccccc1 (configuration not stated) | 0%
58 | Oc1ccc(-c2nnc(-c3ccc(Cl)cc3Cl)o2)cc1 | 17%
59 | C/C=C1\CC(C)(CC)C(C#N)(C#N)C(N)=C1C#N (configuration not stated) | -3%
60 | Cc1nc(-c2ccccc2)nc2c1nc(C(C)C)n2Nc1ccccc1 | 3%
61 | Cc1csc2c1C(=O)c1ccsc1C2=O | 86% (active)
62 | COc1cc(Nc2ccc(Oc3ccc(O)cc3)cc2)c2ncccc2c1 | -9%
